Here are results for 2 sequences from article PMC7862700, “An all-to-all approach to the identification of sequence-specific readers for epigenetic DNA modifications on cytosine”.

Common to all, as to test: DAPPL (digital affinity profiling via proximity ligation, sequencing); 10 mM Tris-HCl pH 7.5, 50 mM NaCl, 1 mM DTT, 4% glycerol, room temperature, 30 min; GST-TFs on glutathione beads, 16-mer random dsDNA library, 0.1% formaldehyde crosslink after washing; high values mean tight binding
Common to all, as to conditions: protein: recombinant; tags: N-terminal GST; dsDNA, one strand shown

The target of assay [1] is T1, ELK1 (Homo sapiens, UniProt P19419 1-428).
T1 sequence: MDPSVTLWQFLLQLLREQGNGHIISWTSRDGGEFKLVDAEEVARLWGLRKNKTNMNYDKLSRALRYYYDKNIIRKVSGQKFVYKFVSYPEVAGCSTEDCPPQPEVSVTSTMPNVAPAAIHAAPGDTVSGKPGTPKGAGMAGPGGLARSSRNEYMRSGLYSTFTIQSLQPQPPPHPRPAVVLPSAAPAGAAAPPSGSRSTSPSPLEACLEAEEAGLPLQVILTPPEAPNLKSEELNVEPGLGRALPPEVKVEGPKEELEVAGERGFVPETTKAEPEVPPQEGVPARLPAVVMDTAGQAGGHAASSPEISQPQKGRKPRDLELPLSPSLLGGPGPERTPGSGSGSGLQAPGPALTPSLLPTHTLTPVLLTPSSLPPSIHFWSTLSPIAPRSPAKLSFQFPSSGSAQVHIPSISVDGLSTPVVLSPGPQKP
Put shortly: (§1)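 Each value of binding signal is a hexamer's read frequency for a factor divided by the same hexamer's frequency in the tag-only sample. Barcoded, bead-captured GST fusions of human transcription factors made in yeast were pooled with that sample and incubated with 200 nmole of a random double-stranded 16-mer DNA library in Tris/NaCl/DTT/glycerol buffer at room temperature for 30 min. Washing, 0.1% formaldehyde crosslinking, proximity ligation, PCR and Illumina NextSeq500 sequencing followed.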

Assay [2] has as its target T2, GABPA (Homo sapiens, UniProt Q06546 1-454).
T2 sequence: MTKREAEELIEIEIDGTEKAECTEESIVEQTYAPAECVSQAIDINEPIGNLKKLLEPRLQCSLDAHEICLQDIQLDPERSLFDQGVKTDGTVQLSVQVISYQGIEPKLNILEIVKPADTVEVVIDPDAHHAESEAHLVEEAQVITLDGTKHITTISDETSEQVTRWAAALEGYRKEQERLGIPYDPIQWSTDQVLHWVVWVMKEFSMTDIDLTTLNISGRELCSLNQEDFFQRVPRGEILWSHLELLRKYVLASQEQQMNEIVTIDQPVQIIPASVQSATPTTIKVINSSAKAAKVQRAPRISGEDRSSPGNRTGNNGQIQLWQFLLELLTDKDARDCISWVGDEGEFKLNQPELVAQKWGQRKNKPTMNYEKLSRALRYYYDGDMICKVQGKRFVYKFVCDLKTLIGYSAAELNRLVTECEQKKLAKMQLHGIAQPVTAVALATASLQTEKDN
The method in brief: as §1

Assay [3] has as its target T3, ERG (Homo sapiens, UniProt P11308 1-479).
T3 sequence: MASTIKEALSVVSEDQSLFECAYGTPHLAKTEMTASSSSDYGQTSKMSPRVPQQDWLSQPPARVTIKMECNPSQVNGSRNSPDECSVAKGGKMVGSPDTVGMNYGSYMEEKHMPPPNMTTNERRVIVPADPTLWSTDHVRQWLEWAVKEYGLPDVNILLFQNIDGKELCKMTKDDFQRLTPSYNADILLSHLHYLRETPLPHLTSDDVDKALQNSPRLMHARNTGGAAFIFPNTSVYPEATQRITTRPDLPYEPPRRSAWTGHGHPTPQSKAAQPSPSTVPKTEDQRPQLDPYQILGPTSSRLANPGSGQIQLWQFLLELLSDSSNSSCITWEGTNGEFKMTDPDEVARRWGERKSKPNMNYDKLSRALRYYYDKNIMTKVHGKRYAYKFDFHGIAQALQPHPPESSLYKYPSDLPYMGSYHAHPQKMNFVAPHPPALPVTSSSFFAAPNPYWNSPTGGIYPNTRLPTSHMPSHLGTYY
The method in brief:
as §1

The target in assay [4] is ELF1 (Homo sapiens, UniProt P32519 1-619). Put shortly: as §1
ELF1, sequence (P32519 whole entry): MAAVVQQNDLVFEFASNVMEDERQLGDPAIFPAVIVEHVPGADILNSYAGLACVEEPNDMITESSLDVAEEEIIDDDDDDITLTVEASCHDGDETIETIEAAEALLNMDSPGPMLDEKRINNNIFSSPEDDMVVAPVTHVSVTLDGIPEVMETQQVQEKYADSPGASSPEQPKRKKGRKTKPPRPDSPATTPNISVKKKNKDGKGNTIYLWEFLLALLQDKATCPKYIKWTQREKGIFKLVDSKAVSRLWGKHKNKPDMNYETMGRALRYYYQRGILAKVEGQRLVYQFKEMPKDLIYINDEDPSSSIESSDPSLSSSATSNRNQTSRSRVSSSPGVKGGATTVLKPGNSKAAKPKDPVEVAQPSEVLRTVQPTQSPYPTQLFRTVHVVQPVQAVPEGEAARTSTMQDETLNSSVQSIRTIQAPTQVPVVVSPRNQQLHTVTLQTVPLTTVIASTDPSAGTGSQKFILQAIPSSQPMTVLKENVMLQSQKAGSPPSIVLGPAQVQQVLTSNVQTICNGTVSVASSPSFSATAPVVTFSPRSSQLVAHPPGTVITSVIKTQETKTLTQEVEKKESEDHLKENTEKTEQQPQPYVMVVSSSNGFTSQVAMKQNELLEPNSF
Assay [5] concerns the target T4, SPIC (Homo sapiens, UniProt Q8N5J4 1-248).
T4 sequence: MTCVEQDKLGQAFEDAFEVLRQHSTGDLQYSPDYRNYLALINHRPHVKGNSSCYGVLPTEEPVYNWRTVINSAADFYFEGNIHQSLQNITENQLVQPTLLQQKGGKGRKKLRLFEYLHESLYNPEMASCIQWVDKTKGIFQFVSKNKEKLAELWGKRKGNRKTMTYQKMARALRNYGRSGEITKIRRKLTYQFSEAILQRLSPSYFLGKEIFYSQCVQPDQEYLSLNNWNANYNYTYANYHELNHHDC
The method in brief:
as §1

Assay [6] addresses ELF4 (Homo sapiens, UniProt Q99607 1-663). Put shortly: as §1
In assay [7] the target is T5, ELK4 (Homo sapiens, UniProt P28324-2 1-405).
T5 sequence: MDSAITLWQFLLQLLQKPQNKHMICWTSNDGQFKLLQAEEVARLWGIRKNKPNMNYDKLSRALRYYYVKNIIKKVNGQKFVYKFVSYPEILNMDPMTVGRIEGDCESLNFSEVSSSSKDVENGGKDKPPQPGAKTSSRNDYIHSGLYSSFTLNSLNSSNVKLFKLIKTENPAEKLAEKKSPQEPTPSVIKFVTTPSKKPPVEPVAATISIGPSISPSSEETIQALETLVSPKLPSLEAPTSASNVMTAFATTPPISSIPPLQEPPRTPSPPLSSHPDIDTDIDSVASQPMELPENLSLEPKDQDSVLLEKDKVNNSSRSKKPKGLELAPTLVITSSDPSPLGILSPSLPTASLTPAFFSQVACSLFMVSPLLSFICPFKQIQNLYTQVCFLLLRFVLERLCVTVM
Put shortly:
as §1

Assay [8] addresses T6, ETS2 (Homo sapiens, UniProt P15036 1-469).
T6 sequence: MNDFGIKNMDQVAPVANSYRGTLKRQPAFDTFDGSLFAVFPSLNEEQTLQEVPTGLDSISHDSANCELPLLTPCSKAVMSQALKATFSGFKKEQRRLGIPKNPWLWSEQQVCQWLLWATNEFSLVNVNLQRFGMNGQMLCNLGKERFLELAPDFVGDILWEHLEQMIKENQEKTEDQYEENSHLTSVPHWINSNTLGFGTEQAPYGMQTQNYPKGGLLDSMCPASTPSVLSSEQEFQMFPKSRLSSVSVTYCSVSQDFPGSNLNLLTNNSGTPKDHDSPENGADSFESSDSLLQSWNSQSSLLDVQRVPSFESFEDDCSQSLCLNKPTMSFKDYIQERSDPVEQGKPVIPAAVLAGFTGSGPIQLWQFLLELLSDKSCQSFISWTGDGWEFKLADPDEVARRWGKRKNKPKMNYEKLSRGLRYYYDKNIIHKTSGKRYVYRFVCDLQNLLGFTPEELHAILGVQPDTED
The method in brief:
as §1

In assay [9] the target is T7, SPDEF (Homo sapiens, UniProt O95238 1-335).
T7 sequence: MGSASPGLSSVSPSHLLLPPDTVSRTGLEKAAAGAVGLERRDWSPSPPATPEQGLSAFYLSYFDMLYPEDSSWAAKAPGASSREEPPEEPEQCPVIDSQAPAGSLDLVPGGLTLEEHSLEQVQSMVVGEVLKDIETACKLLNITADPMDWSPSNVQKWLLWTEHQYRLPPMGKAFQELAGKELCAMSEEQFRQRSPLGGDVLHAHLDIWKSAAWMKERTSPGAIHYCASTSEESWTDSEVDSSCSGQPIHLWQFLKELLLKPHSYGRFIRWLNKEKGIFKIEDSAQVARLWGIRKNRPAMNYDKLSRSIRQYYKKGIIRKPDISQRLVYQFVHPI
Put shortly:
as §1

For assay [10], the target named is T8, ETV7 (Homo sapiens, UniProt Q9Y603 1-341).
T8 sequence: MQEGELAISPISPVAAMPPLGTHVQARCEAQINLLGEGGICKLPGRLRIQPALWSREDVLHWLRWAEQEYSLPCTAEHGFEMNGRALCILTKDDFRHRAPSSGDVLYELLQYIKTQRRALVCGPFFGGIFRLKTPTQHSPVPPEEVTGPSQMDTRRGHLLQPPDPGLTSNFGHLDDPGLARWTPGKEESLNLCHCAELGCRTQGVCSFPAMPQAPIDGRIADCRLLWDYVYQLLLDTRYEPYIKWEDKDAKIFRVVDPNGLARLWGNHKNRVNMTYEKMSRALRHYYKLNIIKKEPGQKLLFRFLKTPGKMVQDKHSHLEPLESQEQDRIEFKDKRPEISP
The method in brief:
as §1

The target in assay [11] is T9, ETV3 (Homo sapiens, UniProt P41162-2 1-143).
T9 sequence: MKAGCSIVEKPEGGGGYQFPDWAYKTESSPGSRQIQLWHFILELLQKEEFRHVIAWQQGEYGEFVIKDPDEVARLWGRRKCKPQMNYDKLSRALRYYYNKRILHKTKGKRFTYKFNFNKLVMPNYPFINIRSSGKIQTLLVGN
The method in brief: as §1

Assay [12] deals with T10, EHF (Homo sapiens, UniProt Q9NZC4 1-300).
T10 sequence: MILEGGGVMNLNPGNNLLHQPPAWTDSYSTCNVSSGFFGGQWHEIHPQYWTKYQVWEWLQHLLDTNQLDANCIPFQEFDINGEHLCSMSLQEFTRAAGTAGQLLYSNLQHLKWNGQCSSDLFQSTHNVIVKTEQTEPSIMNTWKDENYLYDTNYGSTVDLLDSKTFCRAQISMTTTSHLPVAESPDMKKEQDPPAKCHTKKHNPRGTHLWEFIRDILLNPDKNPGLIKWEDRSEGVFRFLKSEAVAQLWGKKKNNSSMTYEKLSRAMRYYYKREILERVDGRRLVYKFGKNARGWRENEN
The method in brief:
as §1

Assay [13] deals with SPI1 (Homo sapiens, UniProt P17947 1-270). The method in brief: as §1
In assay [14] the target is SPIB (Homo sapiens, UniProt Q01892 1-262). Put shortly:
as §1

Assay [15] addresses ETV1 (Homo sapiens, UniProt P50549 1-477). Put shortly:
as §1

The target of assay [16] is T11, ERF (Homo sapiens, UniProt P50548 1-548).
T11 sequence: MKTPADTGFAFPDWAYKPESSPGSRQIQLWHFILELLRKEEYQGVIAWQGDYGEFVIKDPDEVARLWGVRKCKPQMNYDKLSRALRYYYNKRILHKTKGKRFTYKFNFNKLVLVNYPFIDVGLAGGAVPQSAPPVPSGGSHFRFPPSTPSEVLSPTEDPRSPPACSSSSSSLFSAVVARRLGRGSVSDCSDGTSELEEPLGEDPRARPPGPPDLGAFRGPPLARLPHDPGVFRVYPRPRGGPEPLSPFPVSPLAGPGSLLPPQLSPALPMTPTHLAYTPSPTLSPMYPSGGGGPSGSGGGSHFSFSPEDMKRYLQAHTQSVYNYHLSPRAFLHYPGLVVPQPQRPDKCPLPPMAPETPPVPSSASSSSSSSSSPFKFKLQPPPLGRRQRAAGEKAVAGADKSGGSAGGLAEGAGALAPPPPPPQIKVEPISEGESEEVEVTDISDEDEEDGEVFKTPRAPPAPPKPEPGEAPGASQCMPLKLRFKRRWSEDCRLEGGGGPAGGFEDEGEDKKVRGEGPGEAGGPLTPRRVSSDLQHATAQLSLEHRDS
Put shortly:
as §1

Assay [17] addresses T12, ETV3L (Homo sapiens, UniProt Q6ZN32 1-361).
T12 sequence: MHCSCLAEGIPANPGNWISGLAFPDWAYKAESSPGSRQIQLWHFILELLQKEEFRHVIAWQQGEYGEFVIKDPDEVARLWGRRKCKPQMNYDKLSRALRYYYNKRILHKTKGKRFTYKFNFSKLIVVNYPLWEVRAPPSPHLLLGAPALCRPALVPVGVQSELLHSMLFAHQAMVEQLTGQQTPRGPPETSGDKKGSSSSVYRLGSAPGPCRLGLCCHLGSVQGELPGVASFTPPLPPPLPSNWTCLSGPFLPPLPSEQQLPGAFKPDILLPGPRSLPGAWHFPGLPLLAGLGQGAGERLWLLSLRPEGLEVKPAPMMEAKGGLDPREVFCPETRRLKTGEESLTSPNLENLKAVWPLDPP
Put shortly:
as §1

The target of assay [18] is ETV6 (Homo sapiens, UniProt P41212 1-452). Put shortly:
as §1

ELF4, sequence (Q99607 whole entry): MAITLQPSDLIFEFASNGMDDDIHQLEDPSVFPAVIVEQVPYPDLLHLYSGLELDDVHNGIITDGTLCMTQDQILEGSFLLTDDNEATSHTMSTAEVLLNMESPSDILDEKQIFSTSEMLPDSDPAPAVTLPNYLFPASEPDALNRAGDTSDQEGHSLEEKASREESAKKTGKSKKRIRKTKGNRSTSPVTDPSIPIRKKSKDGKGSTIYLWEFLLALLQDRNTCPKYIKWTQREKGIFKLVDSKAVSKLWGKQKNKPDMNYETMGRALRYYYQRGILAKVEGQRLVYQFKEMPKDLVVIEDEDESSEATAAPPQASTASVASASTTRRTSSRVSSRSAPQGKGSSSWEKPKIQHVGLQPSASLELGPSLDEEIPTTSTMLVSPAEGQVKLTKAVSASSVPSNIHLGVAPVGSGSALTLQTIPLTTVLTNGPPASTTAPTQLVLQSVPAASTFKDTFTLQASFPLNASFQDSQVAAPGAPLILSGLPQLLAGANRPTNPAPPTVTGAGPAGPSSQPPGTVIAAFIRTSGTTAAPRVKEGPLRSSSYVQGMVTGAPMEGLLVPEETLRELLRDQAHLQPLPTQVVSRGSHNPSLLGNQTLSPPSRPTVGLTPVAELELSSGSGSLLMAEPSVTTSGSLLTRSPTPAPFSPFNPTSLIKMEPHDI
SPIB, sequence (Q01892 whole entry): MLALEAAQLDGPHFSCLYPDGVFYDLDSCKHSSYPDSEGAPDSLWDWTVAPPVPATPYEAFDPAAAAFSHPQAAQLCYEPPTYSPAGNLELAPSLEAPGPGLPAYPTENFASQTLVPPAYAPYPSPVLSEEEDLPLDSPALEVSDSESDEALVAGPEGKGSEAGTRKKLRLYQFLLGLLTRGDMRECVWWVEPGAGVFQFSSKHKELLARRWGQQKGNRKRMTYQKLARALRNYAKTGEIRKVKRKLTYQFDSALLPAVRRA
ETV1, sequence (P50549 whole entry): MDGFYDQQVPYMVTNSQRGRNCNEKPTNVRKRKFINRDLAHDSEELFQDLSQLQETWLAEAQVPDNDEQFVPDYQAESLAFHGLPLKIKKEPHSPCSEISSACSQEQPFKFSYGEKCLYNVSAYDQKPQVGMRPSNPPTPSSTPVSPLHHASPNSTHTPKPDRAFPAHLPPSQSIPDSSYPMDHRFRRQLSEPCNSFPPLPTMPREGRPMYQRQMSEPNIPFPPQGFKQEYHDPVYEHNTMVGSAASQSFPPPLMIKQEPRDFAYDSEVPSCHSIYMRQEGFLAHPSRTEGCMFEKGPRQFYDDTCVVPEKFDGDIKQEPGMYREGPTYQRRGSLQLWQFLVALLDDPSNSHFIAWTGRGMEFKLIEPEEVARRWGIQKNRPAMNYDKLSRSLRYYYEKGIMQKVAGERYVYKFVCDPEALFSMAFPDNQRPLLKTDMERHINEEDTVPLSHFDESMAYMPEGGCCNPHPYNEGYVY
ETV6, sequence (P41212 whole entry): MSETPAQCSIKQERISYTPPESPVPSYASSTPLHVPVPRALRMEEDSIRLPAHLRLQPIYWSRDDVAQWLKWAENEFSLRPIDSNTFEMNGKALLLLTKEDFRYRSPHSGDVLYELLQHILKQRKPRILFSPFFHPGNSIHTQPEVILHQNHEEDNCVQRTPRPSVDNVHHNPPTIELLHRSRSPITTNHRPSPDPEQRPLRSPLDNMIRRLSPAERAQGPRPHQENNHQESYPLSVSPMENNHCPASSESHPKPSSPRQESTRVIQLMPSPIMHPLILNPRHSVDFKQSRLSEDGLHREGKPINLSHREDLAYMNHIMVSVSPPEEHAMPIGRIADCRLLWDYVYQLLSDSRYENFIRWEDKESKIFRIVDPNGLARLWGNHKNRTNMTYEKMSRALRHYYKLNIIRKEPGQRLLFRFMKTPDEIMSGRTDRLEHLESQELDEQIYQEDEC

TAAGCA: the binding signal in assay [1] was 1.02 fold enrichment (6-mer frequency, TF over GST control); in assay [2], 1.08 fold enrichment (6-mer frequency, TF over GST control); in assay [3], 1.01 fold enrichment (6-mer frequency, TF over GST control); in [4], 1.07 fold enrichment (6-mer frequency, TF over GST control); in assay [5], 1.08 fold enrichment (6-mer frequency, TF over GST control); in [6], 1.03 fold enrichment (6-mer frequency, TF over GST control). For the same sequence, the binding signal in assay [7] was 1.09 fold enrichment (6-mer frequency, TF over GST control); in assay [8], 1.07 fold enrichment (6-mer frequency, TF over GST control); in assay [9], 1.06 fold enrichment (6-mer frequency, TF over GST control); in assay [10], 1.02 fold enrichment (6-mer frequency, TF over GST control); in assay [11] it was 1 fold enrichment (6-mer frequency, TF over GST control).
For the sequence CGTCTG, the binding signal in assay [1] is 1.06 fold enrichment (6-mer frequency, TF over GST control); in [2], 1.06 fold enrichment (6-mer frequency, TF over GST control); in assay [3] it was 1.11 fold enrichment (6-mer frequency, TF over GST control); in [4], 1.11 fold enrichment (6-mer frequency, TF over GST control); in [12], 1.07 fold enrichment (6-mer frequency, TF over GST control); in [13] it was 1.06 fold enrichment (6-mer frequency, TF over GST control). For the same sequence, the binding signal was 1.18 fold enrichment (6-mer frequency, TF over GST control) in assay [14]; 1.17 fold enrichment (6-mer frequency, TF over GST control) in assay [5]; 1.05 fold enrichment (6-mer frequency, TF over GST control) in assay [6]; 1.08 fold enrichment (6-mer frequency, TF over GST control) in assay [7]; 1.12 fold enrichment (6-mer frequency, TF over GST control) in [15]; 1.11 fold enrichment (6-mer frequency, TF over GST control) in assay [16]. Moreover, the binding signal in [17] was 1.14 fold enrichment (6-mer frequency, TF over GST control); in [8] it was 1.08 fold enrichment (6-mer frequency, TF over GST control); in [9], 1.05 fold enrichment (6-mer frequency, TF over GST control); in assay [10], 1.02 fold enrichment (6-mer frequency, TF over GST control); in [18], 1.01 fold enrichment (6-mer frequency, TF over GST control).
